30 compounds from PubChem BioAssay (NCATS) can be followed below.

The target in assay [1] is Voltage-gated inwardly rectifying potassium channel KCNH2 (Homo sapiens) (UniProt Q12809). Briefly: qHTS Assay for Small Molecule Inhibitors of the Human hERG Channel Activity (AID 588834).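 Also: lower thallium flux fluorescence means stronger hERG block; nearly all actives have a fitted effect of over 50% in size.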 Also: potency is read from the fitted curve at half-maximal effect. In outline:
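U2OS cells transduced with hERG via BacMam (MOI ~100), plated 2000/well, loaded with FluxOR thallium dye, compound ~10 min, then stimulation buffer; fluorescence decrease read kinetically; AC50 from Hill fits.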

For assay [2], the target named is Glutaminase kidney isoform, mitochondrial (Homo sapiens) (UniProt O94925). Briefly: qHTS for Inhibitors of Glutaminase (GLS): LOPAC Validation (AID 624146). Also: nearly all actives have a fitted effect of over 60% in size. Also: potency is read from the fitted curve at half-maximal effect. In outline:
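hKGA in 45 mM KH2PO4 pH 8.2, 0.02% Tween-20 with pin-transferred compounds; 1 mM L-glutamine (stock) plus glutamate oxidase/HRP/Amplex Red coupling added. Fluorescence read initially and after 30 min at RT.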
In general terms: Quantitative high-throughput screening tests each substance at several concentrations.

A short description of assay [3]: HTS Assay for Allosteric Antagonists of the Human D2 Dopamine Receptor: Hit Validation in HTRF (AID 624455). Also: potency is read from the fitted curve at half-maximal effect.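 Also: stable D1 dopamine receptor cell line scored for blocking the D1 response.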 The procedure, abridged: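 First, antagonism was screened by calcium flux in a force-coupled, inducible Hek293 Trex D2 line challenged with EC80 dopamine. Hits then went into an HTRF assay in cells stably expressing D1, testing inhibition of the D1 response.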

Assay [4] is described as follows: qHTS of Trypanosoma Brucei Inhibitors: LOPAC Validation (AID 624147). The procedure, abridged: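 Readout: single end-point luminescence (Kinase-Glo Plus, 10 min). Reaction conditions were TbPYK/substrate plus 130 uM ADP, 45 min at RT, pH 7.2 TEA buffer. No-enzyme wells served as controls, and data were normalized before concentration-response fitting.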
For assay [5], the target named is Glucagon-like peptide 1 receptor (Homo sapiens) (UniProt P43220). In words: qHTS of GLP-1 Receptor Agonists: LOPAC Validation (AID 624148).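 Also: luminescence from a luciferase reporter switched on by cAMP; higher luminescence signal means agonism.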 In outline:
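Agonism scored as increased luciferase luminescence driven by cAMP in HEK293 clones carrying GLP-1R. Cells settled 12 hours, received compound for 4-6 hr at 37 deg C, 5% CO2, and were read after 12 min detection reagent at RT.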

Assay [6] can be described thus: qHTS of Nrf2 Activators: LOPAC Validation (AID 624149). The procedure, abridged:
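Luminescence read-out of ARE-luciferase activation: AREc32_Fluc cells treated with compounds for 24 hr at 37 deg C, then lysed with Steady-Glo for 30 min at room temperature before reading.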

Assay [7] has as its target Luciferin 4-monooxygenase (Photinus pyralis) (UniProt P08659). In words: Biochemical firefly luciferase enzyme assay for NPC (AID 624030).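 Also: purified P. pyralis luciferase at 10 nM with luciferin and ATP substrate; series mostly up to about 59 µM; nearly all actives have a fitted effect of over 70% in size.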 In outline:
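Direct inhibition of firefly luciferase enzyme (10 nM final, 50 mM Tris Acetate) assessed by luminescence within 5 minutes. Percent activity scaled between DMSO and PTC124 positive control, with concentration-effect curves classified by fit quality and response.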

The nature of assay [8]: S16 Schwann cell viability assay (CellTiter-Glo assay) (AID 624031).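 Also: native untransfected S16 rat Schwann cells; cellular ATP luminescence as a viability measure; series mostly up to about 58 µM; nearly all actives have a fitted effect of over 70% in size.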 The procedure, abridged:
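Parental S16 cells, 24 h compound, 37 °C. ATP-luminescence viability; DMSO = 0% activity, empty wells as reference; curves classified by fit quality and efficacy.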

Assay [9] is described as follows: S16 Schwann cell PMP22 intronic element firefly luciferase assay (AID 624032). Also: series mostly up to about 58 µM; nearly all actives have a fitted effect of over 30% in size. In outline:
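Luciferase reporter of PMP22 intronic-element expression in stably transfected S16 rat Schwann cells, read by ONE-Glo luminescence after 24 h compound exposure at 37 C. Activity scaled between DMSO (0%) and positive-control PTC124; concentration-effect curves quality-classified.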

Assay [10] can be described thus: S16 Schwann cell PMP22 intronic element beta-lactamase assay (AID 624044; calls by dose curve; also: nearly all actives have a fitted effect of over 15% in size). In outline:
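Rat S16 Schwann cells with beta-Lac driven by a PMP22 intronic element, compound-treated 24 h at 37 °C. LiveBLAzer FRET B/G read: 460 nm normalized to potassium clavulanate vs DMSO; 535 nm FRET as viability; concentration-effect curves classified.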

The structures appear in SMILES notation. Records with an inconclusive call do not appear. Activity calls are given as the source filed them. Unless noted, calls follow the shape of the dose curve; as a rule, active = well fitted curve in the direction sought with a large enough effect; inconclusive = small, poorly fitted or top-dose-only effect, or another doubt; inactive = no such curve, though single readings can be large; an effect the other way counts as inactive or inconclusive.

Sequence of Luciferin 4-monooxygenase (Photinus pyralis) (P08659 whole entry, looked up): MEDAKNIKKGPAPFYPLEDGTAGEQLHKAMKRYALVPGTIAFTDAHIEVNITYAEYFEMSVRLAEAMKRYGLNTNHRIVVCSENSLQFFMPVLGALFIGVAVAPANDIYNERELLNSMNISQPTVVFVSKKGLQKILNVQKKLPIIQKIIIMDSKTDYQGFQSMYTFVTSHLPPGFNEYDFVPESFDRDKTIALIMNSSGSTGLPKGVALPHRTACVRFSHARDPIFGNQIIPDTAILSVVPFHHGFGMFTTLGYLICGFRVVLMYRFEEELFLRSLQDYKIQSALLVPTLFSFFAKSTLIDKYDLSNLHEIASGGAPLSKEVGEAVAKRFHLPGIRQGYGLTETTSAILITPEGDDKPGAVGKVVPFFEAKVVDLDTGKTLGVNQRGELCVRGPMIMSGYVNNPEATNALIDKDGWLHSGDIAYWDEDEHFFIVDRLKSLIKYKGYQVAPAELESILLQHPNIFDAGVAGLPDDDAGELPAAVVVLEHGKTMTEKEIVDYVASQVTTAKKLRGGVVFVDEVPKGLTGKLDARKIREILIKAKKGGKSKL
Sequence of Glutaminase kidney isoform, mitochondrial (Homo sapiens) (O94925 whole entry, looked up, canonical isoform): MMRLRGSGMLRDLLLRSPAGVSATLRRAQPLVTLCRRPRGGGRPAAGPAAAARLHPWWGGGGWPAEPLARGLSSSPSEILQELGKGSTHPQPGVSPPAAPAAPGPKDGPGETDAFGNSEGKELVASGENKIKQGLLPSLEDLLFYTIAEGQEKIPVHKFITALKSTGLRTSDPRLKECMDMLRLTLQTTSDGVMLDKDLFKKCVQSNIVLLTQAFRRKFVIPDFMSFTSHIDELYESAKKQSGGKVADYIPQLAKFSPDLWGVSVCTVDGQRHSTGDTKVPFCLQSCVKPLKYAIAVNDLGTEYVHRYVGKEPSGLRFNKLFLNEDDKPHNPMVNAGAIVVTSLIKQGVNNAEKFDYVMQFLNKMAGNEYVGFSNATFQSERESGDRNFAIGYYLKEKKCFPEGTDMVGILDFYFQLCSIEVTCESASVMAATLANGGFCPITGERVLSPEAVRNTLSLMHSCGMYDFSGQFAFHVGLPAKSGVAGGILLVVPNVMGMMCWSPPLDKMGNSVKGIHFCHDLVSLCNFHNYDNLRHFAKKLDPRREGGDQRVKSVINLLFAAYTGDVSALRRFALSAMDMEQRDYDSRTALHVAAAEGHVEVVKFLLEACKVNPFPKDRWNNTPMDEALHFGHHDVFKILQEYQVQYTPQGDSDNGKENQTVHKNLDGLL
Sequence of Voltage-gated inwardly rectifying potassium channel KCNH2 (Homo sapiens) (Q12809 whole entry, looked up): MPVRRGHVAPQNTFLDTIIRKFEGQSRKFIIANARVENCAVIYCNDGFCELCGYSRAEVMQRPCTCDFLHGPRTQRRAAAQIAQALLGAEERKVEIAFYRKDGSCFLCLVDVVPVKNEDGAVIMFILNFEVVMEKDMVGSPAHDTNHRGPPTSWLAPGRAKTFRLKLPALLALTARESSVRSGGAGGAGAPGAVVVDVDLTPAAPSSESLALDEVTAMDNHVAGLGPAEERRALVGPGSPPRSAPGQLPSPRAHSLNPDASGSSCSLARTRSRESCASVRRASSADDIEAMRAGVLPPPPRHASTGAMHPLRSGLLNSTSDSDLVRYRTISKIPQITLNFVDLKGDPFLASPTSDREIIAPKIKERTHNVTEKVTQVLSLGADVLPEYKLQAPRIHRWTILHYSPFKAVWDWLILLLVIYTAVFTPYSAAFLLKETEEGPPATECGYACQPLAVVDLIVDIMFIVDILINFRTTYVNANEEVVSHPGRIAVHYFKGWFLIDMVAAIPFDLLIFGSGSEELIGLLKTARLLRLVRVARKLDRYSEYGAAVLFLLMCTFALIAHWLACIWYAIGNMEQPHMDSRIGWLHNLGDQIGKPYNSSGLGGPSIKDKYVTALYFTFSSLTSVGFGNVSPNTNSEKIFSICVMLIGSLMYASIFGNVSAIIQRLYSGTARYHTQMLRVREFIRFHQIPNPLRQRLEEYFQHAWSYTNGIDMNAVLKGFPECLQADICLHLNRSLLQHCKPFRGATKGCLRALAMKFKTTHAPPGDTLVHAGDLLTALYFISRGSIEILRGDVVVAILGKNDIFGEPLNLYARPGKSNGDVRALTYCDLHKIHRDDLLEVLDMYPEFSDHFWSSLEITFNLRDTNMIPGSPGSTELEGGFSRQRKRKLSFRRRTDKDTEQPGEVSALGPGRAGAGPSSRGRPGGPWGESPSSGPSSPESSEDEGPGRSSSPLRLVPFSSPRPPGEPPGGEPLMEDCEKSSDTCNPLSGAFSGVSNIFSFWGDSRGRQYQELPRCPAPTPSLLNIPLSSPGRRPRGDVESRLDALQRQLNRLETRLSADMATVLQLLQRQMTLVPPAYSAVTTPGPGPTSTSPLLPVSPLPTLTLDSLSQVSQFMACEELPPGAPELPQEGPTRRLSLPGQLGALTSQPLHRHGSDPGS
Sequence of Glucagon-like peptide 1 receptor (Homo sapiens) (P43220 whole entry, looked up): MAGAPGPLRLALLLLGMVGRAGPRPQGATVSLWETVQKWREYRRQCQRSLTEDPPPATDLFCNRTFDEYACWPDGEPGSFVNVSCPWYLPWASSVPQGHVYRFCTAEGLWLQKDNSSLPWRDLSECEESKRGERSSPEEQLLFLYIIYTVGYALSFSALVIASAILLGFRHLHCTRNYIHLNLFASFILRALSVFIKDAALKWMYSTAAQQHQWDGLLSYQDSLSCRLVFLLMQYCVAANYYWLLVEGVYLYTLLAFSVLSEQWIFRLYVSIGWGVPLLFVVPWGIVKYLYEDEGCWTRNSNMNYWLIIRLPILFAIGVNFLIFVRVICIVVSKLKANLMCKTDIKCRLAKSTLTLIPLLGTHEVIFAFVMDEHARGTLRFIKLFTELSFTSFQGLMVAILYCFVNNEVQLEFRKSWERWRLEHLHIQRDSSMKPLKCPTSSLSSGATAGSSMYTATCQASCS

In the case of `COc1cc2c(CCNC(C)=O)c[nH]c2cc1O`, the Potency result in [1] and in assay [3] was “inactive” throughout. Moreover, the Potency in assay [2] was 2 µM (active).

Turning to `Nc1ccc(-c2nc3ccc(-c4nc5ccc(N)cc5[nH]4)cc3[nH]2)cc1`, the Potency result in assay [1], in assay [4], in assay [5], in [6] and in assay [3] was “inactive” throughout.

For `CC(=O)[C@H]1CCC2C3CC=C4C[C@@H](OS(=O)(=O)O)CC[C@]4(C)C3CC[C@@]21C` (stereo partly specified), the Potency result in [1], in [2], in [6] and in assay [3] was “inactive” in each case.

For `Cc1nc2c(OCc3ccccc3)cccn2c1CC#N`, the Potency entry in assay [1], in assay [4], in assay [5] and in assay [3] was “inactive” in each case.

Regarding `COc1cc(/C=C(\C#N)C(=O)c2ccc(O)c(O)c2)cc(I)c1O`, the Potency entry in [1], in assay [4], in assay [5], in assay [6] and in assay [3] was “inactive” each time.

In the case of `O=C1Cc2c([nH]c3ccc(Br)cc23)-c2ccccc2N1`, the Potency result in assay [1], in [4], in assay [5] and in assay [3] was “inactive” in each case.

With `c1ccc2c(c1)CC(N1CCN(c3cccc4c3OCCO4)CC1)C2`, the Potency in assay [1] is 15.8 µM (active). Further, the Potency result in assay [4], in [5], in assay [6] and in assay [3] was “inactive” in each case.

Consider `Oc1ccc(Cn2cc[nH]c2=S)cc1`, for which the Potency result in assay [1], in [2], in [6] and in assay [3] was “inactive” in each case.

As for `CCCCCCCCCCC/C=C\C(C)(C)/C=C\CCCC(=O)O`, the Potency result in assay [1], in assay [4], in assay [5], in assay [6] and in assay [3] was “inactive” each time.

Regarding `CCSC(=N)N`, the Potency result in [1], in [4], in assay [5], in assay [6] and in assay [3] was “inactive” each time.

On to `COc1cccc(OC)c1OCCNCC1CSc2ccccc2O1` (stereo unspecified), for which the Potency in [1] is 1.41 µM (active); in assay [3] it was 0.291 µM (active). Further, the Potency entry in [4], in assay [5] and in assay [6] was “inactive” throughout.

Consider `NC1(C(=O)O)CC1`, for which the Potency result in assay [2], in assay [4], in assay [5], in [6] and in assay [3] was “inactive” each time.

For the compound `c1ccc(C2CN3CCSC3=N2)cc1` (stereo unspecified), the outcome in [7], in assay [8], in [9] and in assay [10] was inactive. The Potency result in assay [2], in assay [4], in [5], in [6] and in [3] was “inactive” each time.

`CCCCCCCCCCCCCCC[C@H](O)[C@H](N)CO`: the outcome in assay [7], in [9] and in [10] was inactive. Besides, the Potency result in [2], in [4], in assay [5], in assay [6] and in [3] was “inactive” in each case.

Regarding `NC1CCN(O)C1=O` (stereo unspecified), the Potency entry in assay [1], in assay [4] and in [3] was “inactive” each time.

With `O=C(O)Cc1ccc(O)c(O)c1`, the Potency result in [1], in assay [5], in assay [6] and in assay [3] was “inactive” in each case.

As to `CC(O)C(O)[C@H]1CNc2nc(N)[nH]c(=O)c2N1` (stereo partly specified), the compound was called inactive in assay [7], in [8], in [9] and in assay [10]. Further, the Potency entry in assay [2], in assay [4], in assay [5], in assay [6] and in assay [3] was “inactive” throughout.

For the compound `C=CCNc1ncnc2ccc(Br)cc12`, the Potency result in assay [2], in assay [4], in [5], in assay [6] and in assay [3] was “inactive” each time.

On to `N[C@H](C(=O)O)[C@H](Cc1ccccc1)C(=O)O`, for which the Potency entry in assay [2] and in assay [4] was “inactive” each time.

With `CC1=C(C(=O)O)N2C(=O)[C@@H](NC(=O)C(N)C3=CCC=CC3)[C@H]2SC1` (stereo partly specified), the Potency result in assay [1], in assay [4], in assay [6] and in assay [3] was “inactive” each time.

Regarding `[Li+]`, the Potency entry in [2], in assay [4], in [5], in [6] and in assay [3] was “inactive” each time.

For the compound `CCC1(O)CC2CN(CCc3c([nH]c4ccccc34)[C@@](C(=O)OC)(c3cc4c(cc3OC)N(C)C3[C@]45CCN4CC=C[C@@](CC)([C@@H](OC(C)=O)[C@]3(O)C(=O)OC)[C@H]45)C2)C1` (stereo partly specified), in [2], the Potency was 8.91 µM (active). The Potency entry in assay [4], in assay [5], in assay [6] and in assay [3] was “inactive” in each case.

As to `Cc1cccc(C)c1OCC(N)C(C)C` (stereo unspecified), the Potency entry in assay [2], in [4], in assay [5], in assay [6] and in [3] was “inactive” each time.

With `CCN(CC)CCOC(=O)c1cc(Cl)c(N)cc1OC`, the Potency result in assay [1], in [6] and in [3] was “inactive” in each case.

`CC(C)[C@@H]1CC[C@@H](C)C[C@@H]1P(=O)(c1ccccc1)c1ccccc1`: the Potency entry in assay [2], in [4], in assay [5], in assay [6] and in assay [3] was “inactive” in each case.

Take `N[C@@H](CS(=O)O)C(=O)O`: the Potency entry in assay [1], in assay [5] and in assay [6] was “inactive” in each case.

For `Nc1ncnc2c1nc(Sc1ccc(Cl)cc1)n2[C@H]1OC2COP(=O)(O)O[C@@H]2C1O` (stereo partly specified), the Potency result in assay [2], in assay [4], in [5] and in [6] was “inactive” throughout.

On to `O=C(O)[C@H]1NCCC[C@H]1C(=O)O`, for which the Potency result in assay [1], in [5], in assay [6] and in [3] was “inactive” in each case.

As to `CC(C)NC[C@H](O)COc1ccc(CC(N)=O)cc1`, the compound was classed as inactive in [8] and in [9]. Besides, the Potency entry in assay [2], in assay [5] and in [6] was “inactive” each time.

With `COc1ccc(CCN(C)CCc2ccc(OC)c(OC)c2)cc1OC`, the Potency in [1] is 6.31 µM (active). Further, the Potency entry in assay [5], in [6] and in assay [3] was “inactive” each time.
